Consider 40 compounds from PubChem BioAssay (NCATS).

Calls of active or inactive are those of the source. How the calls were made is not given here. Where only a bound is given, the exact number is not on record here.
Potency means the concentration at half of the fitted maximal effect.

In this test the test system is HIV-1 nucleocapsid protein NCp7 (binding to TG oligonucleotide). Put plainly: HIV Nucleocapsid (AID 346).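 Further: potency is for inhibitors that block NC binding and lower polarization.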 The note with it: HIV-1 NC / fluorescein-TGTGTGTG probe, fluorescence polarization. As to the method:
NCGC Assay Overview: HIV-1 nucleocapsid protein (HIV-1 NC) is a small (6.5 kDa) basic zinc-finger protein which participates in packaging of viral genomic RNA. The spacing and metal-chelating residues (3 Cys, 1 His) of the Cys-X2-Cys-X4-His-X4-Cys Zn fingers are conserved among all known retroviruses (J. Med. Chem. 1998, 41, 1371-1381). HIV-1 NC was assayed for its binding to the consensus sequence single-stranded 5'-TGTGTGTG. […] High salt was included to increase the stringency of binding and inhibitor screen. Reducing agents and zinc were present to stabilize the nucleocapsid zinc-finger protein.
NCGC Assay Protocol Summary: Buffer. Hepes pH 7.5, 250mM NaCl, 1uM ZnCl2. 0.004% polyethylene glycol 20000. TCEP (100 uM) and 2-Mercaptoethanol (5 mM), added fresh the day of the experiment. Reagents/Controls. 10 nM TG4xF only in columns 3 and 4 as negative control. 10 nM TG4xF/100 nM HIV-1 NC in columns 1, 2, 5-48. Titration of control compound NSC-13778 (from 20 mM, then 1:2) pin-transferred to column 2. Assay Steps. Two uL of reagents were dispensed to 1536-well Kalypsys black plates. The plates were centrifuged for 1 min at 1000 rpm. Compounds and controls (20 nL) were transferred via Kalypsys PinTool. The plates were incubated for 1 hr at room temperature, and then read on ViewLux (Perkin-Elmer). High-throughput CCD imager using fluorescein polarization filter set and 45 seconds exposure time.
Background: Polarisation of emitted light reports the rotation of a fluorescent probe.
In the case of `O=C(c1cnccn1)N1CCC2(CCCN(c3ccc(-c4ccccc4)cc3)C2)CC1`, the Potency is > 20 µM (inactive).
As for `COCC(=O)N1CCC[C@@]2(CCN(c3ncccn3)C2)C1`, the Potency is > 20 µM (inactive).
With `COc1cccc(-c2nc(NCc3cccs3)c3ccccc3n2)c1`, the Potency is > 20 µM (inactive).
With `COc1ncc2nc(-c3ccc(F)cc3)c(=O)n(C[C@H]3CCCO3)c2n1`, the Potency was > 20 µM (inactive).
Regarding `N#Cc1ccccc1-c1ccc2ncnc(NCc3ccccc3)c2c1`, the Potency is > 20 µM (inactive).
The result for `Cc1ccccc1-c1ccc2ncnc(N3CCOCC3)c2c1` reads > 20 µM (inactive); that for `CS(=O)(=O)N1CCC2(CC1)CN(c1ccncc1)C2`, > 4 µM (inactive).
Regarding `Cc1noc(C)c1C(=O)N1CCC2(CCN(Cc3ccc(C#N)cc3)CC2)CC1`, the Potency is > 20 µM (inactive).
Consider `CN1CCN(c2ccnc(-c3ccccc3C(F)(F)F)n2)CC1`, for which the Potency was > 20 µM (inactive).
Take `COc1ccc(C(=O)N2CCC3(CC2)CN(c2ccccn2)C3)cc1`: the Potency was > 20 µM (inactive).
Consider `COc1ccc(C(=O)N2CCC3(CC2)CN(c2ccc(-c4ccccc4)cc2)C3)cc1`, for which the Potency was > 20 µM (inactive).
On to `O=C(c1cccc(F)c1)N1CCC2(CC1)CN(c1ccccn1)C2`, for which the Potency was > 20 µM (inactive).
With `COc1ccc(Oc2ncc3nc(C)c(=O)n(C[C@H]4CCCO4)c3n2)cc1`, the Potency is > 20 µM (inactive).
Regarding `c1ccc(-c2cccc(N3CC[C@@]4(CCCNC4)C3)c2)cc1`, the Potency is > 20 µM (inactive).
Turning to `COc1ccc2[nH]cc(CCNc3cc(-c4ccc5c(c4)OCO5)ncn3)c2c1`, the Potency was > 20 µM (inactive).
The result for `CS(=O)(=O)Nc1cccc(-c2ccc3ncnc(NC4CC4)c3c2)c1` reads > 20 µM (inactive); that for `Cc1ccccc1-c1ccc2ncnc(NCc3cccs3)c2c1`, > 20 µM (inactive); that for `COc1ccc(NC(=O)N2CC3(CCN(S(C)(=O)=O)CC3)C2)cc1`, > 20 µM (inactive).
`Cc1noc(C)c1C(=O)N1CCC2(CCCN(Cc3nccs3)C2)CC1`: the Potency is > 20 µM (inactive).
Consider `COc1cccc(Nc2ncc3nc(-c4cc(F)cc(F)c4)c(=O)n(C[C@H]4CCCO4)c3n2)c1`, for which the Potency is > 20 µM (inactive).
For `COc1cccc(Cn2c(=O)c(-c3cccs3)nc3cnc(N4CCNCC4)nc32)c1`, the Potency was > 20 µM (inactive).
`COCCn1c(=O)c(-c2ccccc2)nc2cnc(N3CCOCC3)nc21`: the Potency was > 20 µM (inactive).
With `COc1ccc(-c2nc3cnc(Nc4ccccc4)nc3n(Cc3cccs3)c2=O)cc1`, the Potency is > 16 µM (inactive).
In the case of `COc1ccc(-n2c(=O)c(-c3cccs3)nc3cnc(Nc4cccc(OC)c4)nc32)cc1`, the Potency is > 20 µM (inactive).
Take `COc1ccccc1CNc1ncnc2ccc(-c3ccc(C(=O)N(C)C)cc3)cc12`: the Potency is > 20 µM (inactive).
The result for `COCC(=O)N1CCC2(CC1)CN(C(=O)Nc1cccc(F)c1)C2` reads > 20 µM (inactive); that for `COc1ccc(Oc2ncc3nc(-c4ccccc4)c(=O)n(C[C@H]4CCCO4)c3n2)cc1`, > 20 µM (inactive); that for `CN(C)c1nc(-c2ccccc2C(F)(F)F)nc2ccccc12`, > 20 µM (inactive).
The result for `c1csc(CNc2nc(-c3ccc4c(c3)OCO4)nc3ccccc23)c1` reads > 20 µM (inactive); that for `Cc1cccc(CNc2nc(-c3ccc(C(=O)N(C)C)cc3)nc3ccccc23)c1`, > 20 µM (inactive).
Take `CS(=O)(=O)Nc1cccc(-c2ccc3ncnc(N4CCNCC4)c3c2)c1`: the Potency is > 20 µM (inactive).
For the compound `CC(=O)N1CCC2(CCN(Cc3cc(C(F)(F)F)cc(C(F)(F)F)c3)CC2)CC1`, the Potency is > 20 µM (inactive).
On to `COc1cccc(Cn2c(=O)c(CCc3ccccc3)nc3cnc(OC)nc32)c1`, for which the Potency was > 20 µM (inactive).
As for `COc1cccc(Cn2c(=O)c(-c3cccc(F)c3)nc3cncnc32)c1`, the Potency was > 20 µM (inactive).
On to `c1cncc(-c2nccc(-n3ccnc3)n2)c1`, for which the Potency was > 20 µM (inactive).
As for `COc1ccc(CNc2ccnc(-c3ccc(C(=O)N(C)C)cc3)n2)c(OC)c1`, the Potency is > 20 µM (inactive).
For the compound `COc1ccc(Oc2ncc3nc(C)c(=O)n(-c4ccccc4)c3n2)cc1`, the Potency was > 20 µM (inactive).
With `COc1ccc(CNc2nc(-c3ccc(C(=O)N(C)C)cc3)nc3ccccc23)c(OC)c1`, the Potency is > 20 µM (inactive).
The result for `COc1ccc(C(=O)N2CCC3(CCN(C(=O)Nc4cccc(F)c4)CC3)CC2)cc1` reads > 20 µM (inactive); that for `O=c1c(-c2cc(F)cc(F)c2)nc2cncnc2n1-c1ccccc1`, > 20 µM (inactive).
